# Source: PubChem BioAssay AID492948 (National Center for Advancing Translational Sciences (NCATS), 2010)
# Results filed as inconclusive are left out. Calls of active or inactive are those of the source. The call rests on the fitted dose curve; in most records, active means well fitted activation curve with a large enough effect; inconclusive means small, poorly fitted or top-dose-only effect; inactive means no such curve, though single readings can be large or run the other way.
# Experiment: qHTS Assay for Agonists of the Relaxin Receptor RXFP1: V1B Hit Validation;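 further: counter-screen in HEK293 cells expressing V1B rather than RXFP1 for selectivity; nearly all actives have a fitted effect of over 65% in size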;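 on activation: cAMP accumulation with PDE4 inhibitor Ro 20-1724 present during compound exposure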
# Settings: HEK293 V1B cells, cAMP TR-FRET, 30 min; series mostly up to 115 µM
# Procedure, shortened: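 cAMP accumulation, read by TR-FRET competition after lysis, in V1B-expressing HEK293 cells given compound for 30 min at 37C with Ro 20174 present. Responses scaled between buffer basal and 29 nM porcine relaxin; Hill-equation EC50.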
# Potency means the concentration at half of the fitted maximal effect.
row,SMILES,Potency
1,CN(C)CCCn1c(SCC(=O)Nc2nc(-c3cccc(Br)c3)cs2)nc2ccccc2c1=O,inactive
2,Cc1cc(C(=O)COC(=O)Cn2cnc3c2c(=O)n(C)c(=O)n3C)c(C)n1C,13.8 µM (active)
3,CCN(CC)S(=O)(=O)c1cccc(N=Nc2c(O)c3ccccc3oc2=O)c1,27.5 µM (active)
4,CCN(CC)CCCCCC(=O)Nc1ccccc1C(=O)Nc1ccccc1,inactive
5,CN1C(=O)c2ccc(C(=O)Nc3ccc(Br)cn3)cc2C1=O,21.8 µM (active)
6,O=C(COc1ncnc2scc(-c3ccccc3)c12)NCCN1C(=O)CSC1=O,19.4 µM (active)
7,CCOP1(=O)OCC2OC(n3cnc4c(N)ncnc43)C(O)C2O1 (stereo not drawn),12.3 µM (active)
8,CCOC(=O)c1sc(NC(=O)CCc2ccc(OC)cc2)nc1C,15.4 µM (active)
9,CCOC(=O)CNC(=O)CSc1nc2c(C)cccc2cc1CC,17.3 µM (active)
10,O=C(Nc1ccccc1C(=O)O)c1ccc(NC(=O)C2CC2)cc1,inactive
11,CN(Cc1ccccc1)C(=O)c1ccccc1NC(=O)c1ccco1,inactive
12,Cc1ccc(-n2nnc3c(=O)n(CC(=O)NCC4CCCO4)cnc32)cc1 (stereo not drawn),24.5 µM (active)
13,COc1cc(-c2nnc(SCC(=O)N(C)C3CCS(=O)(=O)C3)o2)cc(OC)c1OC (stereo not drawn),inactive
14,COc1ccc(S(=O)(=O)N2CCOCC2)cc1NC(=O)CSc1nnc2ccccn12,3.88 µM (active)
15,Cc1nn(CCCC(=O)NCc2ccc(F)cc2)c(=O)c2nccn12,38.9 µM (active)
16,O=C(O)CCSc1ccc2ccccc2n1,6.15 µM (active)
17,COC(=O)c1sc(N2C(=O)C(O)=C(C(=O)c3ccc(C)o3)C2c2ccc(F)cc2)nc1C (stereo not drawn),2.75 µM (active)
18,COc1ccc(CC(=O)N/N=C/c2cccnc2)cc1OC,inactive
19,O=C(O)CCNc1ccc(NCCC(=O)O)c2c1C(=O)c1ccccc1C2=O,inactive

row,SMILES,Potency
1,O=C(Cn1cnc2c(nnn2-c2ccc(F)cc2)c1=O)NCC1CCCO1 (stereo not drawn),8.7 µM (active)
2,CC(=O)Nc1ccc(NC(=O)CSc2ccc3nnc(-c4cccnc4)n3n2)cc1,13.8 µM (active)
3,CCOc1ccc2cc(C#N)c(SCC(=O)NC(C)CC)nc2c1 (stereo not drawn),5.48 µM (active)
4,COC(=O)[C@@H]1C[C@@]2(O)[C@H](O)[C@H](O)[C@H](O)C[C@H]2N1Cc1cc(F)ccc1F,inactive
5,CCOC(=O)CNC(=O)CSc1ccc2nnc(-c3cccnc3)n2n1,inactive
6,Cc1cccc(C(=O)Nc2ccccc2C(=O)NCc2ccco2)c1,inactive
7,CN(CC(=O)Nc1ccccc1Cl)C(=O)COC(=O)Cc1c(F)cccc1Cl,inactive
8,CCn1c(SCC(=O)Nc2ccc(NC(C)=O)cc2)nc2c1c(=O)n(C)c(=O)n2C,30.9 µM (active)
9,Cc1cc(C)c(NC(=O)CS(=O)CC(=O)Nc2ccc(F)cc2F)c(C)c1 (stereo not drawn),inactive
10,CC(C)n1c(SCC(=O)N2CCN(C(=O)c3ccco3)CC2)nc2c1c(=O)n(C)c(=O)n2C,6.9 µM (active)
11,Cc1cccc(-c2nnc(SCC(=O)NC3CC3)n2C)c1,inactive
12,O=C(O)c1ccc(CN2C(=O)c3ccc(C(=O)O)cc3C2=O)cc1,inactive
13,CCN(CC)S(=O)(=O)c1ccc2c(c1)nc(SCc1nc3ccsc3c(=O)[nH]1)n2CC,0.245 µM (active)
14,Cc1cc(C)c(C(=O)CSc2n[nH]c(=O)n2C2CC2)cc1C,inactive
15,Cn1c(N)c(C(=O)CSc2nnc(NC3CCCCC3)s2)c(=O)n(C)c1=O,inactive
16,CCN(c1ccccc1)S(=O)(=O)c1ccc(OC)c(NC(=O)C2CC(=O)N(Cc3ccccc3)C2)c1 (stereo not drawn),inactive
17,CC1CCCN(C(=O)COC(=O)CNC(=O)c2sc3ccccc3c2Cl)C1 (stereo not drawn),8.68 µM (active)
18,COc1ccc(CN2C(=O)c3cccnc3C2=O)cc1S(=O)(=O)NC1CCCCC1C (stereo not drawn),38.9 µM (active)
19,Cc1ccccc1OCC(=O)Nc1sc(C(=O)Nc2cccc(C)c2C)c(C)c1C#N,6.15 µM (active)
